Measurements as given in the supplement of paper PMC11732987, “Enantioselective OTUD7B fragment discovery through chemoproteomics screening and high-throughput optimisation” (Communications Chemistry, 2025).

Tests used:
Test in all cases: log2 ratio of Biotin-Ahx-Ub-VS probe labelling (fragment/DMSO); higher = less target engagement (more negative = stronger competition), active = hit call of the paper (q ≤ 0.05, log2 ratio ≤ -1)
Conditions in all cases: compound concentration: 200 uM; treatment time: 3 h
USP34 = USP34 (UniProt Q70CQ2)
In short: (§1)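 HEK293T lysate in Tris/CHAPS/IGEPAL buffer with protease inhibitors (495 µg per sample) was given fragment at 200 µM or vehicle for 3 h, in triplicate. It then received Biotin-Ahx-Ub-VS at 0.5 µM final for 1 h. Labelled DUBs were NeutrAvidin-enriched, digested with LysC and trypsin, and run by diaPASEF LC-MS/MS. Values are average log2 fragment/vehicle ratios by unpaired t-test on global-median-normalised Spectronaut quantities of proteins with ≥2 unique peptides.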

USP36 = molecular target: T1, USP36 (UniProt Q9P275)
T1 sequence (whole entry): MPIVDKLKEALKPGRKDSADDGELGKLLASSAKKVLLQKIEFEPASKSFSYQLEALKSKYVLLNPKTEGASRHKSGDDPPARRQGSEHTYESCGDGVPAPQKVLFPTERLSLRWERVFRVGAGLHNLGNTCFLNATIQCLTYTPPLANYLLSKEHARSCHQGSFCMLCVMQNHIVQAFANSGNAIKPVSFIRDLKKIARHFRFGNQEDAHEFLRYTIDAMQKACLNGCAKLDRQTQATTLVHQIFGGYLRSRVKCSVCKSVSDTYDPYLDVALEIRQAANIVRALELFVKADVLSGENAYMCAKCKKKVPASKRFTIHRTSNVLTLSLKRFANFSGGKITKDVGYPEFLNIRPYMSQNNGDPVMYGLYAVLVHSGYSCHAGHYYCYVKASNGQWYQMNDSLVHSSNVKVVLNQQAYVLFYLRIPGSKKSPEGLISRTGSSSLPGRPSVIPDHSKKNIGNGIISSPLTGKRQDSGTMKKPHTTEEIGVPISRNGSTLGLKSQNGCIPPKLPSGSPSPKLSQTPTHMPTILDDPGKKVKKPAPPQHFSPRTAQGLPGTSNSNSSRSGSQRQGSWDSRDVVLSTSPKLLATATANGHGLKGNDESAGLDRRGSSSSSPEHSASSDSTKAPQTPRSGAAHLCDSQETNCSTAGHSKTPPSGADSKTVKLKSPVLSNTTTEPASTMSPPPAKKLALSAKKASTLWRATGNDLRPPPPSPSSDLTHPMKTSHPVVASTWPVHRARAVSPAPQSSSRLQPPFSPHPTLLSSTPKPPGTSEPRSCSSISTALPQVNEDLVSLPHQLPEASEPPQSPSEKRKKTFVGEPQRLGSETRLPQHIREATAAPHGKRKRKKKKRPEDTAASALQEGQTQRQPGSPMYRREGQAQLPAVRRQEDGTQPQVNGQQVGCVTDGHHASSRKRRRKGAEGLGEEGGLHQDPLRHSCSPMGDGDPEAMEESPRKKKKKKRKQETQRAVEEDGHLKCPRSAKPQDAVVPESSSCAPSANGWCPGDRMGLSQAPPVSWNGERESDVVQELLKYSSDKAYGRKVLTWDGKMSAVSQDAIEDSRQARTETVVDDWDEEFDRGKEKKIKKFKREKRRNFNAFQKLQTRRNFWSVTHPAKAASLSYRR
In short: as §1

USP38 = molecular target: T2, USP38 (UniProt Q8NB14)
T2 sequence (whole entry): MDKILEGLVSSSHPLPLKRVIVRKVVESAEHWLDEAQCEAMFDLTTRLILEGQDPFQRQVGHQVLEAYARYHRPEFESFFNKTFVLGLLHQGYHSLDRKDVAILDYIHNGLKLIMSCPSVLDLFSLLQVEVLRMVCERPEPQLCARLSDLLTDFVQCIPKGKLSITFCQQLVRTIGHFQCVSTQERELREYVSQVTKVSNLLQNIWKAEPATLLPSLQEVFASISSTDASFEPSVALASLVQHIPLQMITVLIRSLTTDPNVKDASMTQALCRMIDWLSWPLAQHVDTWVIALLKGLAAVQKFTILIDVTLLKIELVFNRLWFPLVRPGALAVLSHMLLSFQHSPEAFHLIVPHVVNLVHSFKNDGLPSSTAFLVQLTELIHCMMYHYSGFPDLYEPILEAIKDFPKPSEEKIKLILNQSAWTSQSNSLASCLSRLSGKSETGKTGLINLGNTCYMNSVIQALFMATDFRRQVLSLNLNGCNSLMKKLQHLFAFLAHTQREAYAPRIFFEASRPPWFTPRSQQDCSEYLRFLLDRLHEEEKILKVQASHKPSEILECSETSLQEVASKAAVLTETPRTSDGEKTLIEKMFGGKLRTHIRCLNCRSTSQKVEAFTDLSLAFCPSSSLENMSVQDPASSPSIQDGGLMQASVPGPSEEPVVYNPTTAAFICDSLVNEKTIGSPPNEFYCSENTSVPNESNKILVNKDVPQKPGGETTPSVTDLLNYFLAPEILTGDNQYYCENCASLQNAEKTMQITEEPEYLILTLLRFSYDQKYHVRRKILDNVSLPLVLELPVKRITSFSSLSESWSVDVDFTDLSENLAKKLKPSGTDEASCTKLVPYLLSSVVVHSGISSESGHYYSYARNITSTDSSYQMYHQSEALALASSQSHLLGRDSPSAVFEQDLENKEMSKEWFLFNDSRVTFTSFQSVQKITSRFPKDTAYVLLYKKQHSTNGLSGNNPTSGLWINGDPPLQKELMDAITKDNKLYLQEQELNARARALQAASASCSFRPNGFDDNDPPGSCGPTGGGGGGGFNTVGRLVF
In short: as §1

USP39 = molecular target: T3, USP39 (UniProt Q53GS9)
T3 sequence (whole entry): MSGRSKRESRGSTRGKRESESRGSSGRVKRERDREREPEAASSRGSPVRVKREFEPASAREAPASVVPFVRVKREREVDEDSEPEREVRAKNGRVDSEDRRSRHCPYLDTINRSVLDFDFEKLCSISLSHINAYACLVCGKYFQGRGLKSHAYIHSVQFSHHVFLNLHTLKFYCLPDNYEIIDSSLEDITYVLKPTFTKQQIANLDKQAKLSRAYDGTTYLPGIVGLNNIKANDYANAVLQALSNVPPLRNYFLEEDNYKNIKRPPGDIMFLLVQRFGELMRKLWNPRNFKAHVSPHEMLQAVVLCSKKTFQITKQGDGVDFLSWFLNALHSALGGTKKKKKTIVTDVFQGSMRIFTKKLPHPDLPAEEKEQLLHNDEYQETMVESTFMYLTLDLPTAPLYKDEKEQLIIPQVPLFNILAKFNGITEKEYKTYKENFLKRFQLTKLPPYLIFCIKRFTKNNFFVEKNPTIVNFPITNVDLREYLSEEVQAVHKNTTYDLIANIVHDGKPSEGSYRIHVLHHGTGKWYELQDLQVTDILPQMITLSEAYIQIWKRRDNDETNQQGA
In short: as §1

USP4 = molecular target: T4, USP4 (UniProt Q13107)
T4 sequence (whole entry): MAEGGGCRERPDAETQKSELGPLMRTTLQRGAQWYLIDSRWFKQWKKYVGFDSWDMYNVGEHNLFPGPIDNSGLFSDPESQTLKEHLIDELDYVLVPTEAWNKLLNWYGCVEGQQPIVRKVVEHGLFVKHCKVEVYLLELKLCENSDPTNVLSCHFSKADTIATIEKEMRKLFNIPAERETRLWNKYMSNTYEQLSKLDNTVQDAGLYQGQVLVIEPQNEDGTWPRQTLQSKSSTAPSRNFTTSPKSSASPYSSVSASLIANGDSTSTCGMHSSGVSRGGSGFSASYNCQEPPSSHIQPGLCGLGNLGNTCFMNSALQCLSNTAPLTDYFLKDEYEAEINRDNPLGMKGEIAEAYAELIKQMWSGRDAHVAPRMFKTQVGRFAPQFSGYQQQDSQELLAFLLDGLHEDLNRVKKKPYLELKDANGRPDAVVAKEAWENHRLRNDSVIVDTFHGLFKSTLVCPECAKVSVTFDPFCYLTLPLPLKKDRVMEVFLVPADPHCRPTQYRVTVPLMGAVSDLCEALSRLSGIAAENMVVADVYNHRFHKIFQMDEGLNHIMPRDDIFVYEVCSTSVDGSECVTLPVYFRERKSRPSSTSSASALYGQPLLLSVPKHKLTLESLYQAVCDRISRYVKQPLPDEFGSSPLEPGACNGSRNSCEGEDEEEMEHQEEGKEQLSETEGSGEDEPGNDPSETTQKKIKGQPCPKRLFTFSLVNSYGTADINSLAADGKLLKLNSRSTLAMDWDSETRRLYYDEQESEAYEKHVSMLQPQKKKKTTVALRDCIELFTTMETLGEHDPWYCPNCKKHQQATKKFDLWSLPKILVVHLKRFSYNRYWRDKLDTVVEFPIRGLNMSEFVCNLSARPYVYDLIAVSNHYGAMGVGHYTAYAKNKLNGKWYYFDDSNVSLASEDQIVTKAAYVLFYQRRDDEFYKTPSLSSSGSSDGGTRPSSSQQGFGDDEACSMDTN
In short: as §1

Measured: log2 ratio of Biotin-Ahx-Ub-VS probe labelling

USP34, sequence (Q70CQ2 whole entry, the tested form may be a part): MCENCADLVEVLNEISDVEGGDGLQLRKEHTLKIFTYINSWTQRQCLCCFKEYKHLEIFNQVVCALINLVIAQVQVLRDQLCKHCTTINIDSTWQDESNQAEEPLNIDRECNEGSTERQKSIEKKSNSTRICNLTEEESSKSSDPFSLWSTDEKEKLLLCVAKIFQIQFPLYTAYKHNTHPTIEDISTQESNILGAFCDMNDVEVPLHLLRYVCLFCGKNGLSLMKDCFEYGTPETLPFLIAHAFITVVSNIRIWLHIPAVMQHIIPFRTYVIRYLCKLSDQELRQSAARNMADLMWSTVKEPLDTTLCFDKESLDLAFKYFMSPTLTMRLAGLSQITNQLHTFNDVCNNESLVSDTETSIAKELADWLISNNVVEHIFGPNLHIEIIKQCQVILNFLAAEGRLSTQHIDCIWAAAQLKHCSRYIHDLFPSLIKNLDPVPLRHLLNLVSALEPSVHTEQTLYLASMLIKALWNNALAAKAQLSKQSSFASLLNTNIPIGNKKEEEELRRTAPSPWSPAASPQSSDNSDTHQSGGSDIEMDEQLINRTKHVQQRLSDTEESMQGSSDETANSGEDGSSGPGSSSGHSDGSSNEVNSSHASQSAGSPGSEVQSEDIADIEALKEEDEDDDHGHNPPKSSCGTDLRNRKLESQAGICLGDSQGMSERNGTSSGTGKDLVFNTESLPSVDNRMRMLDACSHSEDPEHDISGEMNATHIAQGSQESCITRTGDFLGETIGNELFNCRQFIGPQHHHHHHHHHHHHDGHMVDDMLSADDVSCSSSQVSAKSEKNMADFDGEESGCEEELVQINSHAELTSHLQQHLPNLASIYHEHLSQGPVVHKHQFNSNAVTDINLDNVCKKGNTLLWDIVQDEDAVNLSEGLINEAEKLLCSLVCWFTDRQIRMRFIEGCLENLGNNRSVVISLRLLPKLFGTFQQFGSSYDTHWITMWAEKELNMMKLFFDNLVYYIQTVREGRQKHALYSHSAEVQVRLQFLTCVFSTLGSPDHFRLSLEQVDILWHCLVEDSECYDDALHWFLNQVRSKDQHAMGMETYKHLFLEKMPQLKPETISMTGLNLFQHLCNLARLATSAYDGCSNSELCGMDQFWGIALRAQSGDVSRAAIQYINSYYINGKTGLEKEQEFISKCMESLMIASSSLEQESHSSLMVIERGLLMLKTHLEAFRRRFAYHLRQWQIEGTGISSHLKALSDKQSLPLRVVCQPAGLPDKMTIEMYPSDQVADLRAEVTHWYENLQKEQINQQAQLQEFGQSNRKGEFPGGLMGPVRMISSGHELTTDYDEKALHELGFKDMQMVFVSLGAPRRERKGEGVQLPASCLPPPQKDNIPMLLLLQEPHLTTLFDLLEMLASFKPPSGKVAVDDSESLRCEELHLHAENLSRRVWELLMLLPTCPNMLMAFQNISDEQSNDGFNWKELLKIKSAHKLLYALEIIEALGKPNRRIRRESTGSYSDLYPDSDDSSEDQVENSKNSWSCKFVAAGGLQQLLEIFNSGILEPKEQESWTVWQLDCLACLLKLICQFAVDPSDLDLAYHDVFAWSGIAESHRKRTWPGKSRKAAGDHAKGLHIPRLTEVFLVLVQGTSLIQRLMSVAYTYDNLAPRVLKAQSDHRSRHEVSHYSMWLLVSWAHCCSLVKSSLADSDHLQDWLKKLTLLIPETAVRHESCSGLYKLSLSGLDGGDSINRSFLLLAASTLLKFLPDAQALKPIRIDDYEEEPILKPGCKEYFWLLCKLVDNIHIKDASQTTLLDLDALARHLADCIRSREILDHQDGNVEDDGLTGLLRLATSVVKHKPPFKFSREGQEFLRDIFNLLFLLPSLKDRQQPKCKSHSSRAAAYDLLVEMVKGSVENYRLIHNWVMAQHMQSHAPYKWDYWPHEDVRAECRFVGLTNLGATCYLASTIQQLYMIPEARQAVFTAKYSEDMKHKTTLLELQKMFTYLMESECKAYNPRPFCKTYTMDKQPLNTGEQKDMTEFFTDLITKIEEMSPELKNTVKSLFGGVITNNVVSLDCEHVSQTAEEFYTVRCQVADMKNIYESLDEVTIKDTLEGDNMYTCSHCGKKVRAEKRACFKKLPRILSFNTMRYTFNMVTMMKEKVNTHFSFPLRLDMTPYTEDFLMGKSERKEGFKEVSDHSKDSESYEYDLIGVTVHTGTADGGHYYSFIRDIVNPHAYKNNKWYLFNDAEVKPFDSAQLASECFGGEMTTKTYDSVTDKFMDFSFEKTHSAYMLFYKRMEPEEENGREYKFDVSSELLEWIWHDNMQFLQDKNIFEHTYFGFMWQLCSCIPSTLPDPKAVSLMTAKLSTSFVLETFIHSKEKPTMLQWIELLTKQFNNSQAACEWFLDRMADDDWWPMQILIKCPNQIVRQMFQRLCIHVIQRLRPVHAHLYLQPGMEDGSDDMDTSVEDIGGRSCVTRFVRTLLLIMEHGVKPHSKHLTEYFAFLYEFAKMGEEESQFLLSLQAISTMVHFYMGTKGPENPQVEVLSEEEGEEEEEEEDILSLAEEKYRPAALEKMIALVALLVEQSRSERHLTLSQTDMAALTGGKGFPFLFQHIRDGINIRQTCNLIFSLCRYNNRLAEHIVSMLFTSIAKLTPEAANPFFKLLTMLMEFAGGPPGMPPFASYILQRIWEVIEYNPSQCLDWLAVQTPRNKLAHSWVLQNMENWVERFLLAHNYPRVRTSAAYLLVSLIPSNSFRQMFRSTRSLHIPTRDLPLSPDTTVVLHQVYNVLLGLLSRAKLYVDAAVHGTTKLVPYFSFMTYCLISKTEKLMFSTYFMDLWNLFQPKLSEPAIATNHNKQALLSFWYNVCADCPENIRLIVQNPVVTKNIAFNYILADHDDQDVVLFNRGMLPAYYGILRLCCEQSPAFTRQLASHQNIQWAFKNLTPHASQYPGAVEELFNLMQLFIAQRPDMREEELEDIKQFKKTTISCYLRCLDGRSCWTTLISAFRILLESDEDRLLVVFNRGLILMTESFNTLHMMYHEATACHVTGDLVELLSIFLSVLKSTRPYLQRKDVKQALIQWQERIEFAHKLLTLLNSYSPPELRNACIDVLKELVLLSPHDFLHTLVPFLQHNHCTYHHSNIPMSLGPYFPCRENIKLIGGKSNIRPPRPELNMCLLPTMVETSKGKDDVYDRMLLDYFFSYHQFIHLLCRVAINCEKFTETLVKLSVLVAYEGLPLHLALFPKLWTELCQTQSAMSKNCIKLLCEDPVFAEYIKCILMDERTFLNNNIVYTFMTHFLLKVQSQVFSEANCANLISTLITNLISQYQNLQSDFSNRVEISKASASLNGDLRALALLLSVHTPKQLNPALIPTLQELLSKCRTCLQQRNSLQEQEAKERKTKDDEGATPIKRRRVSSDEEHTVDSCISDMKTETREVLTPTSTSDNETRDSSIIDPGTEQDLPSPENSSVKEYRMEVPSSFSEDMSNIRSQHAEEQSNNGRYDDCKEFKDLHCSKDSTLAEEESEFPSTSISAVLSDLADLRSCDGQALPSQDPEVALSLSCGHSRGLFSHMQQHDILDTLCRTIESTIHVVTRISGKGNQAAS

O=C(CCl)N1CC2(CCOCC2)C1
inactive: USP34 -0.0656 | USP36 -0.243 | USP38 0.103 | USP39 0.364 | USP4 -0.0394
